# According to PubChem BioAssay AID1347142 (National Center for Advancing Translational Sciences (NCATS), 2019):
# Inconclusive results are not listed. The source made the active and inactive calls. The call rests on the fitted dose curve; in most records, active means well fitted inhibition curve with a large enough effect; inconclusive means small, poorly fitted or top-dose-only effect; inactive means no such curve, though single readings can be large or run the other way.
# Biological target: N-terminal Xaa-Pro-Lys N-methyltransferase 1 (Homo sapiens) (UniProt Q9BV86)
# Assay: qHTS Assay for Inhibitors of N-terminal methyltransferase 1 (NTMT1): ThioGlo3 Assay Confirmatory Screen, Round 1.
# Conditions: NTMT1 SAHH-coupled ThioGlo3 fluorescence, 30 min; series mostly up to 56.8 µM
# Description: Assay Submitter (PI): Rong Huang Ph.D, Purdue University, West Lafayette, IN 47907 The N-terminal methytransferase 1 is the first methyltransferase that methylates protein alpha-N-amines and plays an important role in regulating cell mitosis, chromatin interactions and DNA repair. It is observed to be over-expressed in various cancer patient tissues like malignant melanoma and colorectal cancer tissues. Knockdown of NTMT1 in cancer cells causes cell mitotic defects and enhances sensitivity to DNA damaging chemotherapeutics. […] These critical cellular processes in which NTMT1 is implicated, coupled with emerging links to cellular dysfunction, strengthen the inference that NTMT1 is a compelling novel anticancer target. Progress have been made in understanding the molecular properties of NTMT1 and the biological consequences of protein alpha-N-terminal methylation, but there are no specific small molecule probes available for NTMT1 to fully characterize its MTase activity. To address this unmet need, a panel of assay is created and established to enable quantitative high-throughput screening (qHTS) for novel, potent, and selective small molecule NTMT1 inhibitors. Two orthogonal qHTS that use different reagents (ThioGlo vs. MTaseGlo) are developed for primary robotic screening against the NCATS chemical library of more than 400,000 small molecules. Identified inhibitors are reacquired, validated, and further characterized. […] Early Translation Branch (ETB) National Center for Advancing Translational Sciences (NCATS) National Institute of Health (NIH)
# Materials: NTMT1 enzyme, substrate SPKRIA, control peptide RCC1-6 is provided by the Huang laboratory. ThioGlo3 Assay: In brief, 125nM NTMT1 enzyme was dispensed into a 1536-well assay plate with Aurora Discovery BioRAPTR Flying Reagent Dispenser (FRD, Beckton-Dickenson). Compounds (at various concentration) or 1uM RCC1-6 (SPKRIA) control were transferred to the assay plate using the Kalypsys 1536-pintool apparatus. After 1 min of room temperature incubation, 1uL of substrate (100uM SAM, 10uM SAHH, 15uM ThioGlo3) was added to the wells bringing the final assay volume to 4uL. Initial (background) fluorescence readout (EX: 340nm, EM: 450nm) was then detected using the PerkinElmer ViewLux microplate imager and a final fluorescence readout was taken after 30 min of room temperature incubation. The data was normalized to the background fluorescence.
# Further: nearly all actives have a fitted effect of over 80% in size.
# Potency means the concentration at half of the fitted maximal effect.
# Sequence of N-terminal Xaa-Pro-Lys N-methyltransferase 1 (Homo sapiens) (Q9BV86 whole entry, looked up): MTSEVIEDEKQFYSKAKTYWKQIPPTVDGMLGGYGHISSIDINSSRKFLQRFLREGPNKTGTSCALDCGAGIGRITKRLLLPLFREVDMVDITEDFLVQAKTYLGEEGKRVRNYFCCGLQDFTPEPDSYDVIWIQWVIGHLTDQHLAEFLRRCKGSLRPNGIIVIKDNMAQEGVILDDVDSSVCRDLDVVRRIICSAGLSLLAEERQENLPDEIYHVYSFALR
row,Compound,Potency
1,COc1cc2c(NC3CCN(C(C)C)CC3)nc(N3CCCCC3)nc2cc1OCCOCCN(C)C,27.1 µM (active)
2,Nc1nc(Cl)nc2c1ncn2[C@@H]1O[C@H](COP(=O)(O)OP(=O)(O)OP(=O)(O)O)[C@@H](O)[C@H]1O,inactive
3,CCN(c1cc(C#CCN2CCOCC2)cc(C(=O)NCc2c(C)cc(C)[nH]c2=O)c1C)C1CCC(N(C)CCOC)CC1 (stereo not given),inactive
4,Nc1ncnc2c1ncn2[C@@H]1O[C@H](CO)C[C@@H]1O,inactive
5,COc1cc2nc(N3CCCN(C)CC3)nc(NC3CCN(C)C3)c2cc1OC (stereo not given),24.1 µM (active)
6,CNc1ncnc2c1ncn2[C@@H]1O[C@H](CO)[C@@H](O)[C@H]1O,inactive
7,Nc1ncnc2c1ncn2[C@@H]1O[C@H](CO)[C@@H](O)[C@H]1O,1.08 µM (active)
8,COc1cc2nc(N3CCN(C)CC3)nc(NC3CCN(C)CC3)c2cc1OC,24.1 µM (active)
9,O=S(=O)(O)c1ccc(Nc2ncnc3c2ncn3[C@@H]2O[C@H](CO)[C@@H](O)[C@H]2O)cc1,inactive
10,COc1cc2c(NC3CCN(C(C)C)CC3)nc(N3CCC(N4CCCC4)CC3)nc2cc1OCCCN1CCCCC1,24.1 µM (active)
11,COc1cc2c(NC3CCN(C)CC3)cc(N3CCCCN(C)CC3)cc2cc1OCCOCCN(C)C,27.1 µM (active)
12,CNc1nc(N2CCCN(C)CC2)nc2cc(OC)c(OC)cc12,27.1 µM (active)
13,CNC(=O)[C@H]1O[C@H](n2cnc3c(NCc4cccc(I)c4)ncnc32)[C@@H](O)[C@@H]1O,inactive
14,COc1cc2c(NC3CCN(C4CCCCC4)CC3)nc(N3CCCN(C)CC3)nc2cc1OCCOCCN(C)C,27.1 µM (active)
15,Nc1ncnc2c1nc(Br)n2C1CC(O)C(CO)O1 (stereo not given),inactive
16,COc1cc2c(NC3CCN(C(C)C)CC3)nc(N3CCCN(CC4CCCCC4)CC3)nc2cc1OCCCN1CCCCC1,24.1 µM (active)
17,COc1cc2nc(N3CC[C@@H](N(C)C)C3)nc(NC3CC3)c2cc1OC,inactive
18,COc1cc2c(NC3CCN(C)CC3)nc(N3CCCN(C)CC3)nc2cc1OCCCN1CCCC1,27.1 µM (active)
19,COc1cc2c(NC3CCN(C)CC3)nc(N3CCCN(C)CC3)nc2cc1O,24.1 µM (active)
20,CCNc1nc(N2CCCN(C)CC2)nc2cc(OC)c(OC)cc12,34.1 µM (active)

row,Compound,Potency
1,COc1cc2c(NC3CCN(C(C)C)CC3)nc(N3CCC(F)(F)CC3)nc2cc1OCCCN1CCCCC1,6.81 µM (active)
2,COc1cc2c(NC3CCN(C4CCCCC4)CC3)nc(N3CCCN(C(C)C)CC3)nc2cc1OCCCN1CCCCC1,24.1 µM (active)
3,CC(C)N(C[C@H]1O[C@@H](n2cnc3c(N)ncnc32)[C@H](O)[C@@H]1O)C1CC(CCc2nc3ccc(C(C)(C)C)cc3[nH]2)C1 (stereo not given in full),inactive
4,COc1cc2c(NC3CCN(C(C)C)CC3)nc(N3CCCN(C(C)C)CC3)nc2cc1OCCOCCN(C)C,24.1 µM (active)
5,COc1cc2c(NC3CCN(C(C)C)CC3)nc(N3CCCN(C4CCCCC4)CC3)nc2cc1OCCCN1CCCC1,24.1 µM (active)
6,COc1cc2nc(N3CCCCC3)nc(NC3CCN(Cc4ccccc4)CC3)c2cc1OC,21.5 µM (active)
7,COC1C(CO)OC(n2cnc3c(=O)[nH]cnc32)C1O (stereo not given),inactive
8,CO[C@@H]1[C@@H]2OP(=O)(O)OC[C@H]2O[C@H]1n1c(Sc2ccc(Cl)cc2)nc2c(N)ncnc21,inactive
9,Nc1nc(Cl)nc2c1ncn2[C@@H]1O[C@H](COP(=O)(O)OP(=O)(O)OP(=O)(O)O)C(O)[C@H]1O (stereo not given in full),21.5 µM (active)
10,COc1cc2c(NC3CCN(CC4CCCCC4)CC3)nc(N3CCCN(C)CC3)nc2cc1OCCOCCN(C)C,24.1 µM (active)
11,COc1cc2nc(N3CCCN(C)CC3)nc(N(C)C)c2cc1OC,inactive
12,Nc1ncnc2c1nc(Br)n2C1OC(CO)C(O)C1O (stereo not given),inactive
13,C[C@@H](Cc1ccccc1)Nc1ncnc2c1ncn2[C@@H]1O[C@H](CO)[C@@H](O)[C@H]1O,inactive
14,NC[C@H]1O[C@@H](n2cnc3c(N)ncnc32)[C@H](O)[C@@H]1O,inactive
15,COc1cc2nc(N3CCCN(C)CC3)nc(NC3CCOCC3)c2cc1OC,24.1 µM (active)
16,COc1cc2nc(N3CCCN(C)CC3)nc(NC(C)C)c2cc1OC,24.1 µM (active)
17,OCC1OC(n2cnc3c(NCc4ccco4)ncnc32)C(O)C1O (stereo not given),19.2 µM (active)
18,COc1cc2nc(N(C)C)nc(NC3CCN(C)CC3)c2cc1OC,24.1 µM (active)
19,CSCC1OC(n2cnc3c(N)ncnc32)C(O)C1O (stereo not given),inactive
20,Nc1ncnc2c1[nH]c(=O)n2C1OC(CO)C(O)C1O (stereo not given),inactive
